The whole screen tested about 65,000 compounds, of which about 2,100 (3.2%) showed an effect of 50% or more. The median lay at about -52%. This excerpt belongs to a sample that is enriched for strong results.

This note sets out measurements from ChEMBL document CHEMBL4513216, “Probing the Open Global Health Chemical Diversity Library for Multistage-Active Starting Points for Next-Generation Antimalarials” (ACS Infect Dis, 2020).

This assay has as its system Plasmodium falciparum. In words: Screen against P. falciparum Asexual Blood Stage (ABS), at 5uM. It is filed as functional, Dd2. The settings on record: tested at 5 uM.
On to `NCC1Cc2cc(Cl)cc(-c3cncc(C(=O)N4CCCCC4)n3)c2O1` (configuration not stated), for which the INHIBITION was 76%.

With `c1ccc(CNc2ncc(CN3CC[C@@H]4CC[C@H](C3)N4)cn2)cc1`, the INHIBITION is -65%.

As to `COc1cccc(CNCc2cccnc2-n2cccn2)c1OC`, the INHIBITION was found to be 70.1%.

For `O[C@]12CCNC[C@H]1CN(c1ccnc3ccccc13)CC2`, the INHIBITION is listed as 92%.

Take `CN(C)C(=O)C1OC2(CCNCC2)c2ccccc21` (configuration not stated): the INHIBITION is listed as -73%.

For the compound `COc1ccc(C(=O)NCCCOC(C)c2ccccc2)c(OC)c1` (configuration not stated), the INHIBITION worked out at 78.9%.

Consider `CC(Cn1ccnc1)NCc1csc2c1CCCC2` (configuration not stated), for which the INHIBITION turned out to be 22.3%.

`Cc1cccc(CN2C(=O)C[C@H]3[C@@H]2CCN3Cc2ccccn2)n1`: the INHIBITION amounted to -22.5%.

In the case of `COc1ccc(CCN)cc1-c1ccc(S(C)(=O)=O)cc1`, the INHIBITION was determined as 21.8%.

With `O=C(CCN1CCCC(CO)(CC2CC2)C1)NCc1cccc(Cl)c1` (configuration not stated), the INHIBITION was 80%.

Take `CN(C)C(=O)CN1CC[C@@H]2O[C@@H](COCc3cccnc3)CC[C@@H]21`: the INHIBITION is listed as -71.1%.

For the compound `O=C1NC2(CCNCC2)CC1c1ccccc1` (configuration not stated), the INHIBITION was -129%.

In the case of `Cc1ncc2c(c1CNC(=O)C1(C)CCCO1)CCNC2` (configuration not stated), the INHIBITION was -148%.

In the case of `Cc1ccc(CN2C[C@H]3OC(=O)N(Cc4ccccn4)[C@H]3C2)o1`, the INHIBITION is recorded as -74.6%.

In the case of `O=C1Nc2ccccc2CC12CCCN2Cc1ccccn1` (configuration not stated), the INHIBITION is on record as -60.5%.

Consider `Cc1cc(C)c2c(NCCC34CCCN3CCC4)ncnc2n1`, for which the INHIBITION came to -48.6%.

Regarding `Cc1cc(NCCc2c[nH]cn2)nc(-c2cccnc2)n1`, the INHIBITION is listed as -108.15%.

Regarding `c1cnc(N2CCCC3(CCN(Cc4ccsc4)C3)C2)nc1` (configuration not stated), the INHIBITION came to 68.1%.

As to `CS(=O)(=O)N1C[C@@H]2CC[C@H]1CN(Cc1ccncc1)C2`, the INHIBITION is -82.5%.

Regarding `O=C(Cc1ccccn1)N1CCN2C[C@H](Oc3cccc(F)c3)C[C@H]2C1`, the INHIBITION was -85.6%.

Turning to `O=C(NCC1CCC2(CCNCC2)O1)C1CC1` (configuration not stated), the INHIBITION was 47.7%.

`CC(C)N1CCC(NCc2cccnc2N(C)Cc2ccccc2)CC1`: the INHIBITION stood at 84.1%.

On to `CC(O)CN1CCC(CNCc2cccc(Cl)c2)CC1` (configuration not stated), for which the INHIBITION amounted to 87.9%.

As for `Cc1ccc2c(c1)C1(CCNCC1)CC2NCCO` (configuration not stated), the INHIBITION was -23.2%.

With `Cc1ccc(CN(CCN(C)C)Cc2c(C)nc3sccn23)o1`, the INHIBITION is on record as 84.6%.

As for `COc1cccc(OCC(=O)N2CCCSCC2CN2CCOCC2)c1` (configuration not stated), the INHIBITION is on record as -105%.

In the case of `c1cnc2c(c1)CN(C1CCOC1)CCN2CC1CC1` (configuration not stated), the INHIBITION was -73.8%.

Take `CCOc1c(Cl)cc(Cl)cc1CNCCCn1ccnc1`: the INHIBITION was found to be 75.9%.

On to `CN(Cc1ccsc1)c1nc(-c2ccccn2)nc2c1CCNCC2`, for which the INHIBITION is recorded as 79.7%.

`COc1cccc(CC(C)NC(=O)NCCc2cccnc2)c1` (configuration not stated): the INHIBITION was -58.4%.

Regarding `O=C(C[C@@H]1COC[C@H]2CN(Cc3cccnc3)C[C@@H]12)N1CCCC1`, the INHIBITION was -133%.

As for `Cc1ccc2c(n1)N(CC1CC1)CCN(S(=O)(=O)C1CC1)C2`, the INHIBITION was found to be -28.5%.

Turning to `COc1cccc([C@@H]2CCN(Cc3cn(C)c4ccccc34)C[C@H]2O)c1`, the INHIBITION is on record as 78%.

In the case of `O=C(N1CCOCC1)[C@@]12CCO[C@@H]1CCN(Cc1ccncc1)C2`, the INHIBITION was -39.7%.

As to `CN(C)C(=O)CN1CC=C(c2cnn(Cc3ccccc3)c2)CC1`, the INHIBITION is recorded as -52.4%.

As to `Cc1cc(CN2CC[C@H]3[C@H]2CCN3C)oc1C`, the INHIBITION is on record as 43%.

For the compound `CS(=O)(=O)CCCNCc1c(Cl)cccc1N1CCCC1`, the INHIBITION was 72%.

For the compound `Fc1cnc(N2CC3(CCN(Cc4ccsc4)C3)C2)nc1`, the INHIBITION is reported as 3.41%.

On to `FC(F)(F)c1cc(C2CCNCC2)nc(-c2ccsc2)n1`, for which the INHIBITION is 89.2%.

In the case of `CN1CCN(S(=O)(=O)c2cccc(F)c2)Cc2cccnc21`, the INHIBITION is listed as -37.8%.

For `CC(C)c1ccc(CN2CCC3(CCCN(c4nncs4)C3)C2)cc1` (configuration not stated), the INHIBITION was 73.6%.

Take `c1ccc(OCC2C[C@@H]3[C@@H](C2)OCCN3CC2CCOCC2)nc1` (some centres not stated): the INHIBITION is on record as -60.7%.

Take `c1cncc(CN2CCO[C@H]3[C@H](OCCN4CCCC4)CC[C@@H]32)c1`: the INHIBITION is -68.3%.

As for `Cc1noc(C)c1CN1CCO[C@H]2CN(Cc3nccn3C)C[C@H]21`, the INHIBITION is -35.4%.

On to `O=C(Cc1ccc(O)c(F)c1)N1CCN(CC2CC2)[C@@H]2CS(=O)(=O)C[C@@H]21`, for which the INHIBITION is -78.4%.

Turning to `Cc1cnc(N2CC3(CCN(Cc4cccnc4)C3)C2)nc1`, the INHIBITION is listed as 12.1%.

As to `c1cc(COC[C@@]23CCC[C@@H]2CN(C2CCOCC2)C3)ccn1`, the INHIBITION is listed as -24.5%.

Take `Cc1cccc(C)c1Nc1noc2c1CN(C(=O)c1ccnn1C)CC2`: the INHIBITION turned out to be 81.7%.

`COc1ccc(C[C@H]2CNCC[C@@H]2OC)cc1`: the INHIBITION is 78.3%.

Take `O=C(Cc1ccsc1)N1C[C@@H]2OCCN(CC3CCCO3)[C@@H]2C1` (some centres not stated): the INHIBITION is reported as -85.3%.

Take `Cc1cccc(CN2C[C@H](OCc3ccccn3)[C@H]3COC[C@H]32)n1`: the INHIBITION was -21.3%.

With `Cc1cnn(CC(C)NCc2ccc(C#N)cc2)c1` (configuration not stated), the INHIBITION is reported as -64.7%.
